From ChEMBL document CHEMBL1961873, “Compounds: GSK PKIS; Assays: Nanosyn kinase panel” (2012) come the findings set out here.

Values joined by “and” are separate entries in the source; they are usually repeats but may differ in a detail not shown here. Identical values can stand only once.
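Also: reported values are mean inhibition figures.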

RAC-alpha serine/threonine-protein kinase (Homo sapiens), sequence (P31749 whole entry): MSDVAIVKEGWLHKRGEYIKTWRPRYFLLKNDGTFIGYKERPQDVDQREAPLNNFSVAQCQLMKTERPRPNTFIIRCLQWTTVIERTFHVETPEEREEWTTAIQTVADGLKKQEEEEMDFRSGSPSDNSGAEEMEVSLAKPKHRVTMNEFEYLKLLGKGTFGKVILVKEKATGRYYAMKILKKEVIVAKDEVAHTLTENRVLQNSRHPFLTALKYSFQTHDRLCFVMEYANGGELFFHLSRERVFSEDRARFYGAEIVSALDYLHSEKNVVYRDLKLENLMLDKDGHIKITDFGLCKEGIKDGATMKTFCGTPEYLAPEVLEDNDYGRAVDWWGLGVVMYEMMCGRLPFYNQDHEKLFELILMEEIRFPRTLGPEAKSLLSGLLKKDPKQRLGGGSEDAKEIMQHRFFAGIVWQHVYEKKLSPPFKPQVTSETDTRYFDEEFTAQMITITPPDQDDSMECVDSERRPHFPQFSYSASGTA

This test has as its target RAC-alpha serine/threonine-protein kinase (Homo sapiens) (UniProt P31749). To be noted: at 0.1 µM.
As a reminder, the inhibition is the change of the read-out against control, counted positive when it falls. Take `Nc1nonc1-c1nc2cnccc2n1C1CC1`: the inhibition was 1.26% and -2.25%.

Regarding `NS(=O)(=O)c1cccc(N/C=C2\C(=O)Nc3ccccc32)c1`, the inhibition was 0.57%.

As for `CC1=C(C(=O)Nc2ccc3[nH]ncc3c2)C(c2ccc(F)cc2)N=C(c2ccc(C(F)(F)F)nc2)N1` (stereo unspecified), the inhibition was found to be 0.83%.

As to `CNC(=O)c1cncc(/C=C/c2ccccc2C)c1`, the inhibition is 0.63%.

`CN1CCC(C(=O)Nc2n[nH]c3nc(-c4ccc(O)cc4)c(Br)cc23)CC1`: the inhibition was -3.78% and 0.82%.

For the compound `Cc1cc(O)cc(C)c1/C=C/c1cncc(C(N)=O)c1`, the inhibition was 0.41%.

Consider `CS(=O)(=O)Nc1ccc(-c2cc(-c3ccccc3)cc(C(N)=O)c2N)cc1`, for which the inhibition is 0.58%.

For `CS(=O)(=O)CCNCc1ccc(-c2ccc3ncnc(Nc4ccc(OCc5ccccc5)cc4)c3c2)o1`, the inhibition worked out at 0.6%.

In the case of `CCOc1ccc2c(-c3ccnc(Nc4cc(OC)cc(C(F)(F)F)c4)n3)cnn2n1`, the inhibition came out at 0.02%.

`Cc1cc(O)cc(C)c1/C=C/c1cncc(C(=O)OC(C)(C)C)c1`: the inhibition stood at 0.38%.

`O=C1Nc2ccccc2/C1=C1\CCc2cc(O)ccc21`: the inhibition was 1.29%.

For `CCS(=O)(=O)c1ccc(OC)c(Nc2ncc(-c3cccc(F)c3)o2)c1`, the inhibition worked out at 0.91%.

Turning to `COc1cccc(Nc2nccc(-c3cnn4ncccc34)n2)c1`, the inhibition is 1.34%.

As to `Nc1ncnc2occ(-c3ccc(NC(=O)Nc4cc(C(F)(F)F)ccc4F)cc3)c12`, the inhibition was 0.73% and -2.6%.

As to `O=C(Nc1n[nH]c2nnc(-c3cccnc3)cc12)C1CC1`, the inhibition was -0.73%.

As to `O=C(O[C@H]1CN[C@H](C#Cc2cc3ncnc(Nc4ccc5c(cnn5Cc5ccccc5)c4)c3s2)C1)N1CCOCC1`, the inhibition is -0.59%.

As for `COc1cc(N2CCN(C(C)C)CC2)ccc1Nc1nc(Nc2cccc3ncccc23)c2cc[nH]c2n1`, the inhibition was -0.64%.

With `CS(=O)(=O)CCNCc1ccoc1-c1ccc2ncnc(Nc3ccc(OCc4ccccc4)cc3)c2c1`, the inhibition was -0.19%.

Turning to `CCN1CCC(C(=O)Nc2n[nH]c3nnc(-c4cccc(F)c4F)cc23)CC1`, the inhibition is -0.41%.

Regarding `COc1ccc(-c2nn3ncccc3c2-c2ccnc(Nc3ccc(F)c(F)c3)n2)cc1`, the inhibition was determined as 0.52%.

Consider `CCS(=O)(=O)c1ccc(OC)c(Nc2ncc(-c3cccc(C(C)=O)c3)o2)c1`, for which the inhibition amounted to 0.68%.

For the compound `c1cnn2ncc(-c3ccnc(NCCCN4CCOCC4)n3)c2c1`, the inhibition stood at 0.48%.

Regarding `CN(C)CCNC(=O)Nc1ccc(N(C)c2ccnc(Nc3ccc(CS(C)(=O)=O)cc3)n2)cc1`, the inhibition amounted to 1.23%.

As to `CCn1c(-c2nonc2N)nc2cncc(C(=O)NCCNC)c21`, the inhibition worked out at 1.98%.

With `COc1cc(N2CCN(C(C)C)CC2)ccc1Nc1nc(Nc2cccc(F)c2C(=O)O)c2cc[nH]c2n1`, the inhibition worked out at 0.12%.

For the compound `COC(=O)Nc1nc2cc(Oc3ccc(NC(=O)Nc4ccccc4)cc3)ccc2[nH]1`, the inhibition is 0.35%.

`NC(=O)c1ccc2c(-c3ccnc(NCCCO)n3)c(-c3ccc(F)cc3)nn2c1`: the inhibition was 0.79%.

In the case of `CS(=O)(=O)Nc1ccc(-c2ccc3c(NC(=O)C4CC4)n[nH]c3c2)cc1`, the inhibition stood at 1.74%.

Regarding `COC(=O)Nc1nc2ccc(Oc3ccc(NC(=O)Nc4cc(C(F)(F)F)ccc4F)cc3)cc2s1`, the inhibition is -0.37%.

With `COc1ccccc1-c1cc(/C=C2\C(=O)Nc3ncc(Br)cc32)cc(Br)c1O`, the inhibition was 0.67%.

Turning to `Cc1nnc(-c2cccc(-c3ccc(C(=O)NCC4CC4)cc3)c2)o1`, the inhibition came out at 0.55%.
